The source of these data is PubChem BioAssay (Tox21).

Several values for one entry are separate records, joined by “and”; a condition that tells them apart may be missing. Equal values may be shown once. Inconclusive results are not listed. Entries that show only a call come without a potency. Activity calls are given as the source filed them. Calls follow the shape of the dose curve; as a rule, active = well fitted cell-killing curve with a large enough effect in the repeat runs; inconclusive = weak or mixed curves, or effect the other way; inactive = flat fitted curve, though single readings scatter.
Potency is read from the fitted curve at half-maximal effect.

The assay in a line: qHTS assay to identify small molecule agonists of the androgen receptor (AR) signaling pathway in the presence of an antagonist - cell viability counter screen (AID 1259379). Also: nearly all actives have a fitted effect of over 25% in size.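 As to activity change, negative = cytotoxicity: MDA-kb2 human breast cancer cells carrying an MMTV luciferase reporter.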 The settings on record: MDA-kb2 viability, CellTiter-Fluor, 16 h; series mostly up to 92.4 µM. The gist of the method: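 Viability counter screen: CellTiter-Fluor fluorescence, measured in the same wells as the luciferase read-out. MDA-kb2 cells, 3,000/well, with nilutamide at 3.0uM final and compounds at 15 concentrations, 16 hr at 37C, 0% CO2.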
(Quantitative high-throughput screening tests each substance at several concentrations.)
For `CCCCCCCCCCCCCCn1cc[n+](C)c1`, the Potency is 7.71 µM (active) and 1.7 µM (active). Still for that read-out and setting: the value for `O=c1c2ccccc2c(=O)c2c1cc(Cl)c1[nH]c3c([nH]c12)c(Cl)cc1c(=O)c2ccccc2c(=O)c13` was “inactive”; that for `CCC(C)Br` (centres undefined) was “inactive”; that for `O=[N+]([O-])c1ccccc1-c1ccccc1` was “inactive”. With `CCN(CC)C(=S)S`, the Potency entry was “inactive”. As for `Cc1c([N+](=O)[O-])c(C)c([N+](=O)[O-])c(C(C)(C)C)c1[N+](=O)[O-]`, the Potency result is “inactive”.

In the case of `CC(=O)[O-].CC(=O)[O-].CC(=O)[O-].[Cr+3]`, the Potency result was “inactive”. As to `CCCCON=O`, the Potency result is “inactive”. Consider `C[C@@H]1CC2=CC(=O)CC[C@@H]2[C@H]2CC[C@@]3(C)[C@@H](CC[C@]3(C)O)[C@@H]21`, for which the Potency entry is “inactive”. On to `OCC(Br)CBr` (centres undefined), for which the Potency entry is “inactive”. As to `[O]=[Cr][O][Cr]=[O]`, the Potency result was “inactive”. `CC(=O)[O-].CC(=O)[O-].O.O.[Zn+2]`: the Potency result was “inactive”. On to `CC1=C2C[C@H]3[C@@H](CC=C4C[C@@H](O)CC[C@@]43C)[C@@H]2CC[C@]12O[C@@H]1C[C@H](C)CN[C@H]1[C@H]2C`, for which the Potency is 26.6 µM (active).

With `CCCCC(CC)COC(=O)c1ccccc1C(=O)OCC(CC)CCCC` (centres undefined), the Potency result was “inactive”.

On to `[Cl-].[Cl-].[Cl-].[Yb+3]`, for which the Potency entry is “inactive”. For the molecule `CNC(C)(C)Cc1ccccc1`, the Potency entry was “inactive”. On to `CCN(CC)CCN1C(=O)CN=C(c2ccccc2F)c2cc(Cl)ccc21`, for which the Potency result was “inactive”. Take `CC(=O)C(Cl)C(=O)N(C)C` (centres undefined): the Potency entry is “inactive”. On to `CCC(C)Nc1c([N+](=O)[O-])cc(C(C)(C)C)cc1[N+](=O)[O-]` (centres undefined), for which the Potency result is “inactive”. In the case of `CCn1cc[n+](C)c1` (tested in a mixture with another compound), the Potency result was “inactive”. With `CCC1COC(Cn2cncn2)(c2ccc(Cl)cc2Cl)O1` (centres undefined), the Potency result was “inactive”.

In the case of `O=[N+]([O-])c1ccc(CCl)cc1`, the Potency result was “inactive”. As for `CC(C)N(C(=O)SC/C(Cl)=C/Cl)C(C)C`, the Potency result is “inactive”. `O.O.O.O=C([O-])[C@H]([O-])[C@@H]([O-])C(=O)[O-].O=C([O-])[C@H]([O-])[C@@H]([O-])C(=O)[O-].[K+].[K+].[Sb+3].[Sb+3]`: the Potency was 17.3 µM (active).

With `c1ccc(Nc2ccc(Nc3ccccc3)cc2)cc1`, the Potency result is “inactive”. For `COc1ccc(Cc2nccc3cc(OC)c(OC)cc23)cc1OC`, the Potency was 18.8 µM (active). On the same count and under the same terms, the value for `N#Cc1ccc(N(CC(N)=O)CC(F)(F)F)cc1C(F)(F)F` was “inactive”. Take `ClC1=C(Cl)[C@]2(Cl)[C@@H]3[C@H]4C[C@H]([C@@H]5O[C@H]45)[C@@H]3[C@@]1(Cl)C2(Cl)Cl`: the Potency result is “inactive”. Turning to `CC(=O)[O-].CC(=O)[O-].CC(=O)[O-].[Sb+3]`, the activity change, negative = cytotoxicity is 3.2% [at 3.27 µM] (inactive).
